Only a selection was taken, and hits are over-represented in it overall.
IDE exosite inh = exo-site inhibitors of human IDE, primary screen, biochemical, fluorescence anisotropy, probe displacement | Insulin-degrading enzyme (Homo sapiens), P14735 | purified IDE, FL-6b probe fluorescence polarization; hits give low values | z-score at 20 µM | hit rate 6.3% among 17,000 | AID 1259349, 2017;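 active means z-score of -3 or lower, meaning strong loss of probe binding signal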;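 further: His-tagged human IDE residues 42-1019 made in E. coli with 30 nM FL-6b probe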
Target sequence (P14735 42-1019 limits assumed): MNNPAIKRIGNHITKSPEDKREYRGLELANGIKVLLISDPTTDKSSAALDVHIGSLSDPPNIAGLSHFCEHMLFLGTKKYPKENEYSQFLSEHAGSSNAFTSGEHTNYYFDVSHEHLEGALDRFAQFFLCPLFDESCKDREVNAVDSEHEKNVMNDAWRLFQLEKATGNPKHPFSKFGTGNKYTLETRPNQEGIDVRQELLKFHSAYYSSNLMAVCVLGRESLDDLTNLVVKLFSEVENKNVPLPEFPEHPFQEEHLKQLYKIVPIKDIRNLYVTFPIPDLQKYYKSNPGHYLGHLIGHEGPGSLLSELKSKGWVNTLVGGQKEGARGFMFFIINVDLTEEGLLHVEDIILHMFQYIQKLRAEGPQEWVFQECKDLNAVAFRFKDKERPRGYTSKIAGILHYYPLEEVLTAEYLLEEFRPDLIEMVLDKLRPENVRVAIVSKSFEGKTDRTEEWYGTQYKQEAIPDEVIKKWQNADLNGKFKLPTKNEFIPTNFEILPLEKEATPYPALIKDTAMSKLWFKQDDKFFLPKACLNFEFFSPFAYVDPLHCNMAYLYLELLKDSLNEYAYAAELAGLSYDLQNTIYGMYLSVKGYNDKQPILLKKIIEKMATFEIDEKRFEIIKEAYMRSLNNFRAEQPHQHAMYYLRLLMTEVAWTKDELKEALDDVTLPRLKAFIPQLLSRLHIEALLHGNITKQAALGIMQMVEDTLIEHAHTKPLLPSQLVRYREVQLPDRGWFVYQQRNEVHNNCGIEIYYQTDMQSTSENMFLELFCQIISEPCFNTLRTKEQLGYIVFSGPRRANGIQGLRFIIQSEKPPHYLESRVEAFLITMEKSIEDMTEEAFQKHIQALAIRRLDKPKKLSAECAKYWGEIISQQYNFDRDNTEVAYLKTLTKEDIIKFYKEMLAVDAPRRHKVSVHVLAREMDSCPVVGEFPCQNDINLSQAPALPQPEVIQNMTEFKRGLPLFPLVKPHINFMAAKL
The depositor's hits bear a star; ! = not active in a repeat.

SMILES | IDE exosite inh
O=C(CN1CCOCC1)NC[C@@H]1N[C@@H](CO)[C@H]1c1ccc(-c2ccccc2)cc1 | -0.53
COc1ccc(-c2ccc([C@H]3[C@H](CO)N4C(=O)CNC[C@@H]34)cc2)cc1 | 0.36
COC(=O)C[C@H]1CC[C@H]2[C@H](COc3ccc(NC(=O)Nc4cccc(C#N)c4)cc3C(=O)N2C)O1 | -0.77
CN1C[C@H]2[C@@H](c3ccccc31)[C@H](CO)N2S(=O)(=O)c1ccccc1 | 0.2
Cc1cccc(S(=O)(=O)N2C[C@@H]3N[C@H](C2)C3c2ccc(-c3ccccc3C)cc2)c1 (stereo partly specified) | -6.6*!
N#C[C@H]1[C@H](c2ccc(C3=CCCCC3)cc2)[C@@H](CO)N1C(=O)c1cccc(F)c1 | 4.2
C/C=C/c1ccc([C@H]2[C@@H](CO)N3C(=O)CN(C(=O)Cc4cccnc4)C[C@@H]23)cc1 | -1.7
O=C(C1CC1)N1CC(=O)N2[C@@H](CO)[C@H](c3ccc(C#Cc4cccc(F)c4)cc3)[C@@H]2C1 | -5.8*
COc1ccc(NC(=O)N[C@H]2CC[C@@H](CCNC(=O)CN3CCOCC3)O[C@H]2CO)cc1 | 1.4
COc1ccccc1NC(=O)N1CC(=O)N2[C@H](C1)[C@H](c1ccc(-c3ccc(F)cc3)cc1)[C@@H]2CO | 2.2
N#C[C@H]1[C@@H](c2ccccc2C2=CCCCC2)[C@@H](CO)N1C(=O)c1cccc(F)c1 | 2.9
COc1cccc(C#Cc2ccc([C@H]3[C@H](CO)N4C(=O)CN(C(=O)c5ccccc5)C[C@@H]34)cc2)c1 | -2.2
CN1C(=O)c2cc(NC(=O)Cc3cccs3)ccc2OC[C@H]2O[C@@H](CC(=O)NCCCN3CCOCC3)CC[C@H]21 | 0.06
C[C@@H]1CN([C@H](C)CO)C(=O)c2cc(NC(=O)C3CC3)ccc2O[C@H]1CN(C)S(=O)(=O)c1ccccc1 | -3.5*
COc1ccc(-c2ccc([C@H]3[C@@H](CO)N4C(=O)CN(C(=O)C5CCC5)C[C@@H]34)cc2)cc1 | 1.7
CN(C)C(=O)C[C@H]1CC[C@@H]2[C@@H](COc3ccc(NC(=O)C4CCCCC4)cc3C(=O)N2C)O1 | -0.86
CCS(=O)(=O)N1CCCCN2[C@H](CO)[C@H](c3ccc(C#Cc4ccccc4OC)cc3)[C@@H]2C1 | -8.2*
COc1cccc(-c2ccc([C@@H]3[C@@H](CO)N4C(=O)CN(C(=O)NC(C)C)C[C@H]34)cc2)c1 | -3.5*
COc1cccc(-c2ccc([C@H]3[C@H](CO)N4C(=O)CN(C(=O)C5CC5)C[C@@H]34)cc2)c1 | -7.5*
O=C(c1ccncc1)N1C[C@@H]2N[C@H](C1)C2c1ccc(-c2ccncc2)cc1 (stereo partly specified) | 3.2
CCCNC(=O)N1CC(=O)N2[C@H](CO)[C@H](c3ccc(C#Cc4ccccc4)cc3)[C@@H]2C1 | -9.6*
O=C([C@H]1[C@H](CO)[C@H]2Cn3c(ccc(C4=CCCCC4)c3=O)[C@@H]1N2Cc1nccs1)N1CCCCC1 | -0.082
O=C(c1cccc(F)c1)N1CC(=O)N2[C@H](CO)[C@H](c3ccc(-c4ccccc4)cc3)[C@@H]2C1 | 3.4
Cc1cccc(-c2ccc([C@@H]3[C@H](CO)N4CCCCN(S(=O)(=O)c5cn(C)cn5)C[C@@H]34)cc2)c1 | -20*
CCCC#Cc1ccc([C@@H]2[C@@H](CO)N3CCCCN(S(C)(=O)=O)C[C@@H]23)cc1 | 3.7
SMILES | IDE exosite inh
O=C(c1ccncc1)N1CC(=O)N2[C@H](CO)[C@H](c3ccc(-c4ccccc4)cc3)[C@@H]2C1 | 2.2
O=C(Nc1nccs1)[C@H]1[C@H](CO)[C@H]2Cn3c(cccc3=O)[C@@H]1N2C(=O)C1CC1 | -0.75
CCS(=O)(=O)N1CC2(C1)[C@H](c1ccccc1)[C@@H](CO)N2C(=O)c1ccccc1 | 0.23
O=C(c1ccncc1)N1CCCCN2[C@H](CO)[C@@H](c3ccc(-c4ccccc4)cc3)[C@@H]2C1 | 0.82
C/C=C/c1ccc([C@H]2[C@@H](CO)N(c3nc(-c4ccccc4)cs3)[C@H]2C#N)cc1 | 0.98
CC(C)NC(=O)N1CCCCN2[C@@H](CO)[C@@H](c3ccc(C#Cc4ccccc4F)cc3)[C@@H]2C1 | -3.1*
COCC(=O)Nc1ccc2c(c1)OC[C@@H](C)N(C)C[C@H](C)[C@H](OC)CN(C)C2=O | -0.14
CCS(=O)(=O)N1[C@H](C#N)[C@H](c2ccc(C#Cc3ccccc3F)cc2)[C@@H]1CO | 0.48
COc1cccc(-c2ccc([C@H]3[C@H]4CN(C(=O)c5cccnc5)CC(=O)N4[C@H]3CO)cc2)c1 | -0.65
CC(=O)N1[C@H](CO)[C@@H](c2ccccc2)[C@@H]1CNC(=O)CN1CCOCC1 | -0.19
COCC#Cc1ccc([C@@H]2[C@H](CO)N3CCCCN(S(=O)(=O)c4ccccc4C)C[C@@H]23)cc1 | -3.1*
O=C(Nc1cccc(F)c1)N1CC(=O)N2[C@H](CO)[C@@H](c3ccc(C#Cc4cccnc4)cc3)[C@H]2C1 | 0.054
COc1ccc(C#Cc2ccc([C@H]3[C@H](CO)N4CCCCN(S(=O)(=O)c5ccccc5)C[C@@H]34)cc2)cc1 | 4.7
